From PubChem BioAssay
The list is not random: actives were taken first. Their share in the collection is about 1.4%.
APOBEC3A inh = blocks human APOBEC3A ssDNA deamination. inhibition, % at 20 µM. actives 0.41% (n = 330,000). recombinant A3A, FAM/TAMRA ssDNA deamination fluorescence. AID 493011. P31941;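 active = at least 40% inhibition at 20 µM here, with at most 30% in a related deaminase screen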;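 also: plate controls were A3A with DMSO for no effect and wells lacking A3A enzyme for full effect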
Target sequence (P31941 whole entry, looked up): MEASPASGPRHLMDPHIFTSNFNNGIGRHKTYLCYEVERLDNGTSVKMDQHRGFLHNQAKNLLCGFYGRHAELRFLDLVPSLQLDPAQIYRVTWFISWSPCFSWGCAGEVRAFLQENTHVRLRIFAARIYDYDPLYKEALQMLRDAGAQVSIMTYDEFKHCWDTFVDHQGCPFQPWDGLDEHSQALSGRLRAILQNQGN
A3G deaminase = inhibitors of human APOBEC3G DNA deaminase | actives 0.28% (n = 330,000) | recombinant A3G, ssDNA deamination FAM/TAMRA fluorescence | AID 493012 | inhibition, % at 20 µM;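 active = inhibition of at least 40% at 20 µM, with no more than 30% in the related APOBEC3A deaminase screen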;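 also: plate controls were DMSO wells with A3G for no effect and wells lacking A3G enzyme for full effect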
VLA-4 inh = inhibition in a human VLA-4 binding assay | VLA-4 expressing cells, ligand binding flow cytometry | AID 2557 | inhibition, % (about 7 µM as worked out from the volumes in the protocol) | actives 0.2% (n = 330,000); in the data active = inhibition above about 50%
GRK2 inh = inhibitors of human GRK2 displacing RNA aptamer. P25098. bead flow cytometry, FAM-aptamer displacement from GRK2. inhibition of aptamer binding, % at 10 µM. actives 0.59% (n = 330,000);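 active = inhibition of aptamer binding above 40%, roughly 3 SD of noise, on plates passing a quality check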;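 also: median bead fluorescence of bound FAM aptamer so fluorescent compounds give negative values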
APOBEC3G confirm = APOBEC3G (human) deaminase inhibition, confirmed; shares compounds with A3G deaminase; recombinant A3G ssDNA deaminase, UDG/FAM-TAMRA fluorescence; inhibition, % at 20 µM; actives 72% (n = 890); AID 493152;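 active = inhibition reaching a set limit in any replicate at 20 µM, the limit being 80% of the first screen's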
UDG A3G counter = inhibits E. coli UDG, flagging false APOBEC3G inhibitors | shares compounds with A3G deaminase | UDG counterscreen, FAM/TAMRA oligo fluorescence | inhibition, % at 20 µM | 710 tested, under 10 active;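 active = compounds giving 40% or more inhibition at 20 µM in any one of the three replicates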;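 also: plate controls were DMSO wells with UDG and oligo for no effect and DMSO wells lacking both for full effect; inhibitors lower the FAM signal released by uracil excision and alkaline cleavage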
Target sequence (P12295 whole entry, looked up): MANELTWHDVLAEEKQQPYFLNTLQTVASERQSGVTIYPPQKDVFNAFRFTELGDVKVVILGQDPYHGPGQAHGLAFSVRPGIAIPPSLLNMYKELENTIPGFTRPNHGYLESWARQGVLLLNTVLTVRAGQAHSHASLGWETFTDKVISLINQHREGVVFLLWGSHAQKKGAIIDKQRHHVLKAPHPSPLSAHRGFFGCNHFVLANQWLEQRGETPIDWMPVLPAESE
Active calls of the source: *; . = not tested or not shown.

SMILES | APOBEC3A inh | A3G deaminase | VLA-4 inh | GRK2 inh | APOBEC3G confirm | UDG A3G counter
Cc1[nH]n(C(N)=S)c(=O)c1N=Nc1ccc(Br)cc1 | -5.8 | -3.3 | 0.4 | 0.0 | . | .
CSc1nc(=NC(C)=O)ss1 | -1.7 | 50.6* | 0.4 | 4.0 | 42.8* | -0.4
Nn1c(COc2ccc(Cl)cc2)n[nH]c1=S | 0.5 | 53.4* | 1.4 | 0.0 | 57.7* | 2.7
Fc1ccc(NC(=S)NN=C2CCCCCC2)cc1 | -6.2 | -7.1 | 12.3 | 1.0 | . | .
CC/C(=N/Nc1cccc(C)c1)c1cnnc(SC)n1 | 2.7 | 46.2* | 4.4 | 0.0 | 18.6 | .
O=C(CN1C(=O)NC(Cc2ccccc2)C1=O)Nc1ccc(F)cc1 (stereo not drawn) | 2.3 | 9.5 | -49.0 | 4.0 | . | .
COc1cc(/C=N/n2c(-c3ccccc3)n[nH]c2=S)cc(OC)c1O | -9.6 | 48.3* | -0.4 | 4.0 | 63.8* | -7.2
COCCOC1CCN(C(=O)C2CCC(=O)N(CCc3cccc(F)c3)C2)CC1 (stereo not drawn) | -3.1 | -5.1 | 24.4 | 0.0 | . | .
COc1ccc(N2CCCC2)c(NC(=O)COc2ccccc2Cl)c1 | -4.4 | -11.1 | -5.8 | 1.0 | . | .
CCN(CC)C(=O)c1sc2nc(N3CCOCC3)c3c(c2c1N)CCCC3 | 0.2 | 49.4* | -5.1 | 0.0 | 23.5 | .
Cc1ccc2c(c1)c1c(n2CC(O)CNC(CO)(CO)CO)CCCC1 (stereo not drawn) | -5.8 | -7.9 | 5.5 | 0.0 | . | .
C=C(C)C(=O)Nc1cccc(C2=NOC3(C2)C[C@H](C(N)=O)N(C(=O)COc2ccc(Cl)cc2)C3)c1 (stereo partly drawn) | 23.4 | 87.5* | 19.9 | 97.0* | 91.3* | -3.4
S=c1[nH]nc(-c2cccnc2)n1/N=C/c1ccccc1 | -3.2 | 43.7* | 16.4 | 1.0 | 80.5* | -2.9
O=C(CSc1nnc(NC(=O)Cc2ccc(F)cc2)s1)NCc1ccco1 | -0.3 | -2.6 | 0.3 | 2.0 | . | .
COc1cc(C2Nn3c(nnc3-c3ccccc3OC)S2)ccc1O (stereo not drawn) | -1.5 | 45.0* | -6.2 | 0.0 | 81.6* | -2.3
CCCCn1c(-c2cccs2)nc2oc3ccccc3c(=O)c2c1=O | -11.0 | -9.0 | -1.8 | 7.0 | . | .
Cc1nn(-c2cccc(Cl)c2)c2nc(-c3ccco3)cc(C(=O)O)c12 | 39.4 | 16.3 | -0.2 | 1.0 | . | .
Clc1ccccc1-c1nn2c(-c3ccncc3)nnc2s1 | 1.0 | 48.9* | 25.4 | 5.0 | 25.3* | -0.9
COC(=O)C(C)Sc1n[nH]c(=S)s1 (stereo not drawn) | -3.1 | 83.9* | 9.3 | 1.0 | 84.3* | 6.2
Cc1ccccc1Cn1ccc(NC(=O)CCSc2nc(-c3ccco3)cc(C(F)(F)F)n2)n1 | -1.5 | -5.0 | 15.3 | 1.0 | . | .
C=C(C)C(=O)Nc1cccc(C2=NOC3(C2)C[C@@H](C(N)=O)N(C(=O)c2cc([N+](=O)[O-])cc([N+](=O)[O-])c2C)C3)c1 (stereo partly drawn) | 11.2 | 43.6* | 14.7 | 2.0 | 59.3* | -3.6
CCOc1ccc2nc(NC(=O)CSc3nnnn3C3CCCCC3)sc2c1 | -0.4 | -3.6 | 8.8 | 4.0 | . | .
O=S(=O)(Nc1ccc2c(c1)OCO2)c1ccccc1 | -0.7 | -7.7 | 0.4 | 0.0 | . | .
O=C(NC(=S)N1CCCCC1CO)c1cc(Br)ccc1Cl (stereo not drawn) | -3.1 | -9.8 | . | . | . | .
O=S(=O)(Nc1ccc(O)c(NS(=O)(=O)c2ccccc2)c1)c1ccccc1 | 1.7 | 50.2* | 4.6 | 2.0 | 69.0* | -2.1
SMILES | APOBEC3A inh | A3G deaminase | VLA-4 inh | GRK2 inh | APOBEC3G confirm | UDG A3G counter
CCc1ccc(-n2c(=O)c3ccccc3n3c(=S)[nH]nc23)cc1 | -5.1 | 60.5* | -13.7 | 0.0 | 76.3* | -2.5
N#C/C(=C\c1ccc(O)c(O)c1)C(=O)Nc1cccc2ncccc12 | 8.5 | 51.8* | -4.4 | 6.0 | 58.8* | -1.9
COc1ccc2c3c(cccc13)N(C)N=C2C | 26.1 | 44.7* | -4.5 | 17.0 | 40.4* | .
CCOC(=O)c1sc(=S)n(C)c1NC(=O)c1cccc(Br)c1 | -1.1 | 47.3* | -4.7 | 0.0 | 0.9 | -3.4
COC(=O)/C=C1\SC(N2CCOCC2)=C(c2ccc(OC)cc2)C1=O | 4.2 | 55.3* | -2.4 | 1.0 | 20.1* | -2.8
Cc1ccc(C)c(C(=O)Nc2nc3ccccc3[nH]2)c1 | 1.0 | -3.4 | 4.4 | 3.0 | . | .
COc1cc(S(=O)(=O)Nc2cccc(C)c2)ccc1N=Cc1c(C)[nH]n(-c2ccccc2)c1=O | 0.8 | 54.6* | 8.2 | 0.0 | -1.9 | .
O=c1c2ccccc2sn1-c1ccc(F)cc1 | 1.1 | 85.8* | 23.0 | 0.0 | 79.8* | -2.3
CN1CCN(C(=O)/C(=C/c2ccccc2)c2ccccc2)CC1 | 2.9 | -3.8 | 10.3 | 1.0 | . | .
Cc1cccc(-c2cc(C(=O)Nc3sc(C)c(C)c3C(N)=O)c3ccccc3n2)c1 | 4.3 | 0.1 | -11.4 | 0.0 | . | .
O=C(CNCC(=O)Nc1ccc(F)c(F)c1F)Nc1ccc(F)c(F)c1F | -2.8 | -5.1 | -1.0 | 1.0 | . | .
Cc1cc(C)n2c(=S)[nH]nc2n1 | -2.6 | 91.8* | 24.1 | 5.0 | 90.3* | -4.1
